Gal4-VP16 FLuc: VP16 counterscreen qHTS for inhibitors of ROR gamma transcriptional activity. Drosophila S2 Gal4-VP16 UAS-luciferase, luminescence, 20 h. Potency, µM (doses to about 53.6 µM), for inactives: top-dose activity, negative = inhibition, hits mostly inhibitors. 310,000 tested, 3.5% active. AID 2546, 2010;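 further: Gal4-VP16 expression switched on by copper sulfate through the metallothionein promoter; potency means the concentration at half of the fitted maximal effect; on the % scale 0 is the no-effect control and ±100 the full control effect; nearly all actives have a fitted effect of over 50% in size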
CBFb RUNX1 block: qHTS Assay for Compounds Blocking the Interaction Between CBF-beta and RUNX1 for the Treatment of Acute Myeloid Leukemia | Runt-related transcription factor 1 (Homo sapiens) + Core-binding factor subunit beta … | AlphaScreen CBFb-His/RUNX1-biotin binding, biochemical | Potency, µM (titrated, usually from 59.8 µM), for inactives: at the highest dose activity, negative = inhibition, most hits filed as inhibitors | 230,000 tested, under 10 active | AID 1477, 2009; further: % of control where 0% means no effect
Target sequence (Q01196 whole entry, looked up): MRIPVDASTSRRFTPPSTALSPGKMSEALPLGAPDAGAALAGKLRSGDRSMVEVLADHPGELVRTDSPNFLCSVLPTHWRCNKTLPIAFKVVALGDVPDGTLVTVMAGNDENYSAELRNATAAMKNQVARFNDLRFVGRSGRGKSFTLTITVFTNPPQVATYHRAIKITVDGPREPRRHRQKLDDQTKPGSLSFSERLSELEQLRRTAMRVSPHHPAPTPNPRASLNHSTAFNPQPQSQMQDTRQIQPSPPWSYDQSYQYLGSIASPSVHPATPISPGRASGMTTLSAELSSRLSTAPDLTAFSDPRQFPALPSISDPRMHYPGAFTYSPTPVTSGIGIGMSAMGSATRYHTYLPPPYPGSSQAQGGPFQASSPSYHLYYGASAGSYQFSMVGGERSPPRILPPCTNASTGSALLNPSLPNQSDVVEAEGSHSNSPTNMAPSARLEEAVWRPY
Target sequence (Q13951 whole entry, looked up): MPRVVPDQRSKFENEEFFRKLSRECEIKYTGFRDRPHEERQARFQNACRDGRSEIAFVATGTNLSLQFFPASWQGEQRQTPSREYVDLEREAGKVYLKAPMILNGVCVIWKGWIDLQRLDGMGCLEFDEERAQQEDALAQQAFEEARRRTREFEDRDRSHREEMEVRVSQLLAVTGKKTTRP
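Proteins preincubated together for 20 min at RT before compound addition; 15 min later, nickel and streptavidin beads were added and left 90 min prior to AlphaScreen measurement.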
CtBP-E1A inh: qHTS Assay for Inhibitors of the CtBP/E1A Interaction. AlphaScreen GST-E1A/His-CtBP binding, 1536-well; hits give low values. CtBP / adenovirus E1A interaction (AlphaScreen). activity change, % (no concentration beside the values). 340,000 tested, 0.49% active. AID 651724, 2012; in the data active means activity change below about -65%; inconclusive means mostly about -30% to -63%; further: on the % scale 0 is the no-effect control and ±100 the full control effect
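Protein mix (5X: 125 nM each GST-E1A, His-CtBP) was incubated with pinned compound 2 h at 37 deg C in dark, in 50 mM Tris pH 8.0 buffer with 300 mM NaCl. Glutathione donor and nickel acceptor beads followed; AlphaScreen signal read after 1 h.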
Six1-Eya2 inh: qHTS Assay for Inhibitors of the Six1/Eya2 Interaction; 360,000 tested, 0.56% active; AID 651725, 2012; activity change, % (test concentration not listed); AlphaScreen GST-Six1/His-Eya2 binding, biochemical; hits give low values; in the data active means activity change below about -65%; inconclusive means mostly about -30% to -63%; further: on the % scale 0 is the no-effect control and ±100 the full control effect
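Six1/Eya2 binding was read as AlphaScreen signal after compounds were pinned into GST-Six1 plus His-tagged Eya2 (5X stock 250/500 nM) in pH 8.0 Tris/NaCl/TCEP buffer, beads added, then incubated 1 h, 37 C, dark.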
RORgamma inh: qHTS for inhibitors of ROR gamma transcriptional activity. AID 2551, 2010. Drosophila S2 Gal4-RORgamma UAS-luciferase reporter, 20 h. 310,000 tested, 5.4% active. Potency, µM (titrated, usually from 53.6 µM), for inactives: at the top dose activity change, negative = inhibition, hits mostly inhibitors; further: potency means the concentration at half of the fitted maximal effect; on the % scale 0 is the no-effect control and ±100 the full control effect; nearly all actives have a fitted effect of over 60% in size
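Stably transfected Drosophila Schneider cells are the test system, with ROR gamma fused to Gal4 and luciferase under UAS control; luminescence is read after 20 hr of 700 uM copper sulfate induction at ambient temperature.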
MBNL1-CUG inh: qHTS Assay for Inhibitors of MBNL1-poly(CUG) RNA binding; Muscleblind-like protein 1 (Homo sapiens), Q9NR56; TR-FRET MBNL1-His/biotin-(CUG)12 binding, 665/545 ratio; Potency, µM (doses to about 57.5 µM), inactives show at the highest dose activity change, negative = inhibition, most hits filed as inhibitors; 280,000 tested, 0.036% active; AID 2675, 2010; active means well fitted inhibition curve with a large enough effect in the signal ratio, with a control signal flat, not every such curve was filed as active; inconclusive means small, poorly fitted or top-dose-only effect, or effect the other way, or a change in a side signal; inactive means no such curve, though single readings can be large or run the other way; the % refers to the signal ratio; further: potency means the concentration at half of the fitted maximal effect; on the % scale 0 is the no-effect control and ±100 the full control effect
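MBNL1-His + Biotin-(CUG)12, cpd titration 92 nM–58 uM; Tb anti-His Ab 0.055 ng/ul, SA-XL665 5 nM (final); 60 min RT; ratiometric 665/545 nm, Ex 340 nm; normalized to buffer and full-complex controls.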
Numbers without * were called inactive; ? = inconclusive; · = no result given; [ ] = another dose, or the depositor's remark. Compounds with a hit are over-represented: about 5.5% of the library has one in this group of screens. Unless noted, the call rests on the fitted dose curve; in most records, active means well fitted curve in the direction sought with a large enough effect; inconclusive means small, poorly fitted or top-dose-only effect, or another doubt; inactive means no such curve, though single readings can be large; an effect the other way counts as inactive or inconclusive.

SMILES	Gal4-VP16 FLuc	CBFb RUNX1 block	CtBP-E1A inh	Six1-Eya2 inh	RORgamma inh	MBNL1-CUG inh
C/C=N/NC(=O)c1cc(Br)ccc1O	?	17%	3	-14	11µM*	-6%
CCCSc1nnc2n(C)c(=O)c3c4c(sc3n12)CCC4	4%	5%	0	-5	?	-10%
O=c1[nH][nH]c(-c2ccccc2O)c1C(C[N+](=O)[O-])c1ccc(Br)cc1 (configuration not stated)	?	-22%	5	-12	?	-8%
CCn1cc(C2=NC(C)(C)CO2)c2ccccc21	?	-2%	3	6	20µM*	5%
Cc1noc(C)c1NC(=O)N(C)C[C@H]1Oc2ccc(NC(=O)C3CCCCC3)cc2C(=O)N([C@H](C)CO)C[C@@H]1C	·	·	6	1	·	·
COc1cc2c(cc1OC)C(C)N(C(=O)c1cccs1)CC2 (configuration not stated)	-19%[10 µM]	-2%	3	1	-16%	-7%
O=C(CSc1ccc2ccccc2n1)N/N=C/c1ccccc1O	3.2µM*	·	?	?	1.4µM*	-1%
Cn1ccc2c(N3c4ccccc4CCc4ccccc43)cc3c(c21)C1CCC3O1 (configuration not stated)	·	·	?	-6	·	·
CC1CC(C)CN(C(=O)c2ccc3c(c2NCCO)C(=O)c2ccccc2C3=O)C1 (configuration not stated)	?	?	?	-70*	-30%	?
Cc1nc2cc(C(=O)OCC(=O)NC(C)C(C)C)ccc2n1-c1ccccc1 (configuration not stated)	28µM*	4%	9	-1	-27%	-8%
CCC(=O)c1ccc(N2CCN(C(=O)c3ccccc3)CC2)c(F)c1	?	6%	·	1	-34%	6%
Cc1ccc(/C=C2\S/C(=N/S(=O)(=O)c3cccs3)NC2=O)cc1	-4%	-6%	·	-67*	42%	11%
CCOC(=O)C1=CCN(S(=O)(=O)c2ccccc2C)C1c1cccc(F)c1 (configuration not stated)	·	·	-1	-4	·	·
O=C(N/N=C/c1cc(Cl)ccc1O)c1cccnc1	0.71µM*	·	-91*	-68*	1.1µM*	?
COc1ccccc1N1C(=O)c2ccc(C(=O)Nc3ccc(F)cc3)cc2C1=O	16µM*	·	·	6	-40%	?
CNC(=S)N/N=C/c1c2ccccc2c(Cl)c2ccccc12	5µM*	·	-8	-10	4.5µM*	?
c1ccc(-c2nc(-c3cccs3)[nH]c2-c2ccccc2)cc1	-8%	-6%	0	-3	10µM*	2%
COc1ccc(-n2c(=O)c(-c3ccccc3)nc3cncnc32)cc1	6%	·	·	·	-7%	·
Cc1ccccc1C(=O)N1CCC(C(=O)Nc2sccc2C(N)=O)CC1	·	·	0	0	·	·
Cc1ccc(NC(=O)c2cc(N3C(=O)CCC3=O)ccc2N2CCOCC2)cc1	-3%	7%	-4	2	25%	-12%
COc1ccc(/C=N/NC(=S)Nc2c(C)n(C)n(-c3ccccc3)c2=O)cc1OC	0%	2%	-23	0	-17%	·
N#CC(C#N)=Cc1cnc(N2CCN(c3ccccc3)CC2)s1	-10%	·	8	-7	9%	5%
CCc1cccc(CC)c1NC(=S)NCCc1c(C)[nH]c2ccc(C)cc12	5µM*	9%[2.36 µM]	-1	-25	3.2µM*	-7%
Cn1c(=S)oc2ccccc21	-10%	?	7	6	-2%	-12%
CC1(C)CC(C)(c2ccc(O)cc2O)N(c2cccc(Cl)c2)C(=S)N1 (configuration not stated)	-8%	-20%	-28	-24	?	-13%
SMILES	Gal4-VP16 FLuc	CBFb RUNX1 block	CtBP-E1A inh	Six1-Eya2 inh	RORgamma inh	MBNL1-CUG inh
COc1ccc2nc(NC(=S)NC(=O)c3ccco3)sc2c1	?	-1%	·	0	1.1µM*	?
CC(C)Oc1ccc(CCC(=O)N/N=C/c2ccncc2)cc1	-6%	2%	2	-1	20µM*	-4%
CC(=O)Nc1cccc(NC(=O)Cc2nc(-c3ccccc3)sc2-c2ccc(C)cc2)c1	-2%	-17%	-2	-4	?	25%
Cc1nc(N(C)Cc2ccccc2)c2c(C)c(C)sc2n1	?	·	-2	-2	20µM*	2%
O=C(COc1ccccc1)Nc1nnc(-c2ccc3c(c2)CCCC3)o1	3.5µM*	-18%	-18	1	5.6µM*	?
CN1c2ccc([N+](=O)[O-])cc2N(C)C1(C)c1ccccc1 (configuration not stated)	?	·	-80*	-76*	?	?
Cc1nnc(NC(=O)c2ccccc2NC(=O)c2ccccc2)s1	-17%	3%	·	0	18µM*	1%
CN(C)C(=S)NC(=O)C12CC3CC(C)(CC(C)(C3)C1)C2	22µM*	8%	-3	2	5µM*	1%
CN=c1scc(C)n1/N=C/c1ccc(O)cc1	2.5µM*	-12%	-9	-22	?	?
CC(C)Sc1n[nH]c2nc3c(c(=O)n12)C1(CCCC1)Cc1ccccc1-3	-10%	1%	·	·	11µM*	4%
C[C@H]1Cc2c(-c3ccccc3)nc3c(c2CO1)CN(C(=O)NCc1ccco1)CC3	·	5%[13.1 µM]	·	·	·	·
CCc1ccc(-c2csc(NC(=O)C3=COCCO3)n2)cc1	·	·	3	-8	·	·
OCC(CO)(CO)N=Cc1c(O)ccc2ccccc12	-6%	-6%	9	5	-17%	?
CNc1cc2c(Nc3cccc(Br)c3)ncnc2cn1	13µM*	?	·	·	13µM*	·
COC(=O)c1ccc(C2NC(=S)N(c3ccccc3)C(C)=C2C(=O)Nc2ccccc2OC)cc1 (configuration not stated)	?	-11%	-19	-6	10µM*	2%
CC(C)C[C@H](NC(=O)CNC(=O)[C@H](C)NC(=O)[C@H](CC(C)C)NC(=O)[C@H](CCCNC(=N)N)NC(=O)[C@H](Cc1cnc[nH]1)NC(=O)[C@@H](NC(=O)[C@@H](N)C(C)C)[C@@H](C)O)C(=O)N[C@@H](CC(C)C)C(=O)N[C@@H](CO)C(=O)N[C@@H](CCCNC(=N)N)C(=O)N[C@@H](CO)C(=O)NCC(=O)NCC(=O)N[C@H](C(=O)N[C@H](C(=O)N[C@@H](CCCCN)C(=O)N[C@@H](CC(N)=O)C(=O)N[C@@H](CC(N)=O)C(=O)N[C@@H](Cc1ccccc1)C(=O)N[C@H](C(=O)N1CCC[C@H]1C(=O)N[C@H](C(=O)N[C@@H](CC(N)=O)C(=O)N[C@H](C(=O)NCC(=O)N[C@@H](CO)C(=O)N[C@@H](CCCCN)C(=O)N[C@@H](C)C(=O)N[C@@H](Cc1ccccc1)C(N)=O)C(C)C)[C@@H](C)O)C(C)C)C(C)C)C(C)C	-4%	11%	·	·	-9%	·
Cn1c(=O)c(-c2cc(F)cc(F)c2)nc2cnc(Nc3ccccc3)nc21	?	·	·	·	10µM*	·
